# Results filed as inconclusive are left out. Entries that show only a call come without a potency. Activity calls are given as the source filed them. Calls follow the shape of the dose curve; as a rule, active = well fitted inhibition curve with a large enough effect; inconclusive = small, poorly fitted or top-dose-only effect; inactive = flat fitted curve, though single readings scatter.
# Experiments:
# Test in all cases: qHTS profiling for inhibitors of Plasmodium falciparum proliferation (AID 504749); also: nearly all actives have a fitted effect of over 60% in size
# Details in all cases: P. falciparum in erythrocytes, SYBR Green DNA, 72 h; series mostly up to 28.7 µM
# CP260 = test system: CP260
# Method in brief: (§1)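 Parasite proliferation within erythrocytes, 72 h exposure. Endpoint: SYBR Green I fluorescence after overnight lysis at room temperature. Controls: 0.29 uM artemisinin, DMSO.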
# CP262 = test system: CP262
# Method in brief: as §1
# CP286 = test system: CP286
# Method in brief: as §1
# CP265 = test system: CP265
# Method in brief: as §1
# CP266 = test system: CP266
# Method in brief: as §1
# CP269 = test system: CP269
# Method in brief: as §1
# CP291 = test system: CP291
# Method in brief: as §1
# CP305 = test system: CP305
# Method in brief: as §1
# CP268 = test system: CP268
# Method in brief: as §1
# CP297 = test system: CP297
# Method in brief: as §1
# Potency is read from the fitted curve at half-maximal effect.
Structure (SMILES),Potency (CP260),Potency (CP262),Potency (CP286),Potency (CP265),Potency (CP266),Potency (CP269),Potency (CP291),Potency (CP305),Potency (CP268),Potency (CP297)
NC(N)=NN=C(/C=C/c1ccc([N+](=O)[O-])o1)/C=C/c1ccc([N+](=O)[O-])o1,3.55 µM (active),inactive,2.24 µM (active),–,–,–,–,–,–,–
CC(C)(C)NC[C@H](O)COc1nsnc1N1CCOCC1,7.94 µM (active),inactive,–,6.31 µM (active),inactive,15.1 µM (active),13.5 µM (active),15.1 µM (active),–,–
CC[N+](C)(CC)CCOC(=O)C(O)(c1ccccc1)C1CCCCC1 (configuration not stated),inactive,–,–,inactive,inactive,inactive,–,–,inactive,–
Cc1ccc(-c2ncc(Cl)cc2-c2ccc(S(C)(=O)=O)cc2)cn1,inactive,inactive,inactive,–,inactive,–,inactive,inactive,–,inactive
CCCN(CCc1cccs1)[C@H]1CCc2c(O)cccc2C1,12.6 µM (active),–,10 µM (active),11.2 µM (active),–,15.1 µM (active),10.7 µM (active),13.5 µM (active),10.7 µM (active),6.75 µM (active)
COc1ccc(C(=O)c2ccccc2O)c(O)c1,inactive,inactive,inactive,–,inactive,inactive,inactive,inactive,inactive,inactive
O=C(O)CCNC(=O)c1ccccc1,inactive,inactive,inactive,inactive,–,inactive,inactive,inactive,inactive,inactive
N/C(=N\N=C\c1ccc(Cl)cc1)N/N=C/c1ccc(Cl)cc1,3.55 µM (active),inactive,3.55 µM (active),–,inactive,inactive,inactive,inactive,inactive,inactive
CN1CCC(OC(c2ccccc2)c2ccccc2)CC1,3.98 µM (active),–,–,3.55 µM (active),inactive,–,–,–,–,inactive
CC(=O)Nc1ccc(OC(=O)c2ccccc2OC(C)=O)cc1,inactive,inactive,inactive,inactive,–,inactive,inactive,inactive,inactive,inactive
O=C(Nc1cccc(C2=NCCN2)c1)Nc1cccc(C2=NCCN2)c1,2.51 µM (active),4.78 µM (active),2 µM (active),–,–,12 µM (active),15.1 µM (active),7.57 µM (active),15.1 µM (active),13.5 µM (active)
CCN(CC)CCOc1ccccc1C(=O)CCc1ccccc1,inactive,inactive,–,–,–,inactive,–,–,–,–
Cc1cccc(C)c1NC(=O)CN1CCCC1,inactive,inactive,inactive,inactive,–,inactive,inactive,inactive,inactive,inactive
O=C(O)c1ccc(S(=O)(=O)N(Cl)Cl)cc1,inactive,–,inactive,inactive,inactive,inactive,inactive,inactive,inactive,inactive
Cc1cc(-c2ccccc2)nnc1NCCN1CCOCC1,inactive,inactive,inactive,inactive,–,inactive,–,inactive,inactive,inactive
COc1ccc(CN(CCN(C)C)c2ncccn2)cc1,inactive,inactive,inactive,inactive,–,inactive,inactive,inactive,inactive,inactive
O=C(CN1CCN(Cc2ccc3c(c2)OCO3)CC1)N1c2ccccc2Sc2ccccc21,8.91 µM (active),–,10 µM (active),7.94 µM (active),inactive,–,–,–,–,–
Cc1ncc(CO)c(C=O)c1O,inactive,–,inactive,inactive,–,–,–,–,–,–
CN1CCN(CCC(=O)N2c3ccccc3Sc3ccc(C(F)(F)F)cc32)CC1,inactive,–,–,inactive,–,inactive,inactive,inactive,inactive,inactive
CN1CCN(C2=Nc3cc(F)ccc3Cc3ccccc32)CC1,inactive,inactive,inactive,–,–,inactive,inactive,inactive,inactive,–
O=C(Nc1ncc([N+](=O)[O-])s1)c1cccs1,inactive,inactive,inactive,inactive,–,inactive,inactive,inactive,inactive,inactive
CC1CCc2c(N3CCC(O)CC3)c(F)cc3c(=O)c(C(=O)O)cn1c23 (configuration not stated),12.6 µM (active),–,–,inactive,–,–,–,–,–,inactive
Cc1ccc(O)c([C@H](CCN(C(C)C)C(C)C)c2ccccc2)c1,5.01 µM (active),–,3.98 µM (active),7.08 µM (active),–,7.57 µM (active),9.53 µM (active),7.57 µM (active),8.49 µM (active),–
Cc1cc2c(OCC(CNC(C)(C)C)OC(=O)c3ccccc3)cccc2[nH]1 (configuration not stated),11.2 µM (active),inactive,8.91 µM (active),inactive,inactive,–,–,–,–,–
CN(CCCN1c2ccccc2CCc2ccccc21)CC(=O)c1ccc(Cl)cc1,10 µM (active),inactive,7.08 µM (active),11.2 µM (active),–,–,–,inactive,–,–
CCC(C(=O)OCCOCCN(CC)CC)c1ccccc1 (configuration not stated),inactive,inactive,inactive,–,inactive,inactive,inactive,inactive,inactive,15.1 µM (active)

Structure (SMILES),Potency (CP260),Potency (CP262),Potency (CP286),Potency (CP265),Potency (CP266),Potency (CP269),Potency (CP291),Potency (CP305),Potency (CP268),Potency (CP297)
NS(=O)(=O)c1cc(C(=O)O)cc(N2CCCC2)c1Oc1ccccc1,inactive,inactive,inactive,inactive,–,inactive,inactive,inactive,inactive,inactive
CCOCCn1c(N2CCCN(C)CC2)nc2ccccc21,inactive,inactive,inactive,–,–,inactive,inactive,–,–,–
Cc1ccc(S(=O)(=O)NC(=O)NC2CCCC2)cc1,inactive,inactive,inactive,inactive,–,inactive,inactive,inactive,inactive,–
COc1cc(C(=S)N2CCOCC2)ccc1O,inactive,inactive,inactive,inactive,–,inactive,inactive,inactive,inactive,inactive
OCCOCCN1CCN(C2=Nc3ccccc3Sc3ccccc32)CC1,inactive,inactive,inactive,inactive,–,inactive,inactive,inactive,inactive,inactive
CCCc1ncc(C[n+]2ccccc2C)c(N)n1,inactive,–,inactive,inactive,inactive,inactive,inactive,inactive,inactive,inactive
CCCCCCCCOc1ccc(C(=O)c2ccccc2)c(O)c1,inactive,inactive,inactive,inactive,–,inactive,inactive,inactive,inactive,inactive
O=C(c1ccc(F)cc1)C1CCN(CCn2c(=S)[nH]c3ccccc3c2=O)CC1,3.16 µM (active),–,3.98 µM (active),7.94 µM (active),7.57 µM (active),6.75 µM (active),6.75 µM (active),6.75 µM (active),6.01 µM (active),6.75 µM (active)
NCc1ccccc1Sc1ccccc1CO,inactive,–,inactive,inactive,inactive,inactive,inactive,inactive,–,–
CC(C)NCC(O)c1ccc2ccccc2c1 (configuration not stated),6.31 µM (active),–,11.2 µM (active),10 µM (active),inactive,–,–,–,–,–
C#C[C@]1(O)CC[C@H]2[C@@H]3CCC4=CC(=O)CC[C@@H]4[C@H]3CC[C@@]21CC,–,inactive,inactive,inactive,inactive,inactive,inactive,inactive,inactive,inactive
COc1ccc(CCN(C)CCCN2CCc3cc(OC)c(OC)cc3CC2=O)cc1OC,–,inactive,inactive,inactive,inactive,inactive,inactive,inactive,inactive,–
CCOC(=O)c1c(N)sc2c1CCN(Cc1ccccc1)C2,6.31 µM (active),–,5.62 µM (active),–,12 µM (active),6.01 µM (active),8.49 µM (active),6.01 µM (active),7.57 µM (active),7.57 µM (active)
CN(C)C(=O)Nc1ccc(Cl)c(Cl)c1,–,inactive,inactive,inactive,–,–,inactive,–,inactive,–
CCc1ccc(C(=O)C(C)CN2CCCCC2)cc1 (configuration not stated),–,inactive,inactive,inactive,inactive,inactive,inactive,inactive,inactive,inactive
O=C(CCN1CCN2CCCC2C1)N1c2ccccc2Sc2ccc(Cl)cc21 (configuration not stated),–,inactive,–,inactive,–,–,inactive,inactive,inactive,inactive
FC1(F)C(F)(F)C(F)(F)C2(F)C(F)(F)C(F)(F)C(F)(F)C(F)(F)C2(F)C1(F)F (configuration not stated),–,inactive,inactive,inactive,inactive,inactive,inactive,inactive,inactive,inactive
Oc1ccc(Cl)cc1Cc1cc(Cl)ccc1O,–,inactive,inactive,–,inactive,inactive,–,inactive,inactive,inactive
O=C(O)CCc1nc2ccccc2[nH]1,–,–,–,inactive,–,–,–,–,–,–
CC(=O)O[C@]1(C(C)=O)CC[C@H]2[C@@H]3C=C(Cl)C4=CC(=O)CC[C@]4(C)[C@H]3CC[C@@]21C,–,–,10 µM (active),–,10.7 µM (active),–,15.1 µM (active),13.5 µM (active),16.9 µM (active),9.53 µM (active)
CN(C)CCN1C(=O)c2ccccc2N(C)c2ccccc21,–,inactive,–,12.6 µM (active),inactive,–,–,–,–,13.5 µM (active)
C[N+]1(C)CCC(=C(c2ccccc2)c2ccccc2)CC1,–,–,–,inactive,–,–,–,–,–,inactive
OC(C#CCN1CCCC1)(c1ccccc1)c1ccccc1,8.91 µM (active),–,–,–,inactive,–,–,–,–,12 µM (active)
O=[N+]([O-])c1cccc(S(=O)(=O)NCCNS(=O)(=O)c2cccc([N+](=O)[O-])c2)c1,–,–,–,inactive,inactive,–,inactive,–,–,inactive
CN1CCN(c2cc3c(cc2F)c(=O)c(C(=O)O)cn3-c2ccc(F)cc2)CC1,–,–,–,inactive,–,inactive,–,–,–,inactive
CCCCCCCCCCCCOCCOCCOCCOCCOCCOCCOCCOCCOCCO,–,inactive,inactive,–,inactive,inactive,inactive,inactive,inactive,inactive

Structure (SMILES),Potency (CP260),Potency (CP262),Potency (CP286),Potency (CP265),Potency (CP266),Potency (CP269),Potency (CP291),Potency (CP305),Potency (CP268),Potency (CP297)
COc1cc(O)c(C(=O)c2ccccc2)cc1S(=O)(=O)O,–,inactive,inactive,–,inactive,–,inactive,–,inactive,inactive
O=C(O)C1(C(=O)O)CCC1.[NH2-].[NH2-].[Pt+2],–,inactive,inactive,inactive,inactive,inactive,inactive,inactive,inactive,inactive
NC(=O)C1(N2CCCCC2)CCN(CCCC(=O)c2ccc(F)cc2)CC1,–,inactive,inactive,–,inactive,inactive,–,–,inactive,–
N=C(N)N1CCc2ccccc2C1,–,inactive,inactive,inactive,inactive,inactive,inactive,inactive,inactive,inactive
Clc1cccc(C(c2ccc3nc[nH]c3c2)n2ccnc2)c1 (configuration not stated),–,inactive,–,–,–,–,–,–,–,–
CN1CCN(c2c(F)cc3c(=O)c(C(=O)O)cn4c3c2SCC4)CC1,–,inactive,–,–,inactive,–,–,–,–,–
CCN(CC)CCOC(=O)C1(c2ccccc2)CCCC1,–,inactive,–,inactive,–,–,–,–,–,–
CN1CCc2cccc3c2[C@H]1Cc1ccc(O)c(O)c1-3,11.2 µM (active),–,6.31 µM (active),–,8.49 µM (active),16.9 µM (active),–,–,–,–
O=C(Oc1cccc2cccnc12)c1ccccc1,–,inactive,inactive,inactive,inactive,inactive,inactive,inactive,inactive,inactive
CCN(CC)CCOc1ccc2c(c1)C(=O)c1cc(OCCN(CC)CC)ccc1-2,–,inactive,10 µM (active),–,–,–,–,–,–,–
CNCCCCOc1ccccc1Cc1ccccc1,–,inactive,–,8.91 µM (active),–,–,–,–,–,–
CCNC(=O)/C=C/c1cccc(Br)c1,–,inactive,inactive,–,inactive,inactive,inactive,inactive,inactive,inactive
O=S(c1cc(Cl)cc(Cl)c1O)c1cc(Cl)cc(Cl)c1O,–,–,inactive,–,–,–,–,–,–,–
CC(C)[N+](C)(C)CC(O)COc1cccc2ccccc12 (configuration not stated),–,inactive,–,inactive,–,–,–,–,inactive,–
COc1ccc(C(Cl)=C(c2ccc(OC)cc2)c2ccc(OC)cc2)cc1,–,inactive,–,10 µM (active),inactive,inactive,inactive,–,–,inactive
COc1ccc(C(=O)c2ccccc2)c(O)c1,–,inactive,inactive,–,inactive,inactive,inactive,–,inactive,inactive
Cc1ccc2c(Br)cc(Br)c(O)c2n1,–,inactive,–,–,–,–,–,–,–,–
CC(C)(C)CC(C)(C)c1ccc(O)c(-n2nc3ccccc3n2)c1,–,inactive,–,–,inactive,inactive,inactive,inactive,inactive,inactive
CN(C)CCOC(c1ccc(Cl)cc1)c1ccccn1 (configuration not stated),–,inactive,–,7.08 µM (active),–,–,–,–,–,–
NC(N)=NCc1cccc(I)c1,–,–,inactive,inactive,inactive,inactive,inactive,inactive,inactive,–
CN1CCN(C2=Nc3ccccc3Sc3ccc(Cl)cc32)CC1,–,–,–,–,inactive,–,–,inactive,inactive,–
COC(=O)C(c1ccccc1Cl)N1CCc2sccc2C1 (configuration not stated),–,–,–,–,–,–,–,–,–,inactive
CC(=O)O[C@H]1C[C@@H]2CC[C@@H]3[C@H](CC[C@@]4(C)[C@H]3C[C@H]([N+]3(C)CCCCC3)[C@@H]4OC(C)=O)[C@@]2(C)C[C@@H]1N1CCCCC1,–,–,–,–,–,–,inactive,–,inactive,–
CO[C@]12C[C@@H](COC(=O)c3cncc(Br)c3)CN(C)[C@@H]1Cc1cn(C)c3cccc2c13,–,–,–,inactive,inactive,inactive,–,–,–,–
